IDE cell activ = IDE (human) activation, cell-based; HEK cells, FAbeta-B cleavage, fluorescence polarization; 0% vehicle, 100% cell-free pure enzyme wells; activation, % at 5.96 µM; hit rate 0.073% among 340,000; AID 493087;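 active = activation above the mean of all tested compounds plus 3 SD, set per screening campaign, cut at about 17% in these data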
CHT inh = inhibitors of human choline transporter CHT | Q9GZV3 | CHT-expressing cells, membrane potential dye, choline response; stronger effect = lower value | B-score at 10 µM | hit rate 0.86% among 310,000;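 active = B-score over 3 SD under the library average, and starting fluorescence ratio not unusually high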;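 note: choline stimulus applied at its EC90 after an EC20 pre-addition; B-score computed on integrated fluorescence ratio after choline addition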
TMEM16A inh = mouse TMEM16A channel inhibition, primary screen | normalized B-score (activity score, 25-100; higher = stronger inhibition) at 10 µM | HEK293 TMEM16A/YFP iodide influx fluorescence, ionomycin | AID 588511 | hit rate 1.2% among 310,000;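 active = ratio plate-corrected score three or more library SD toward inhibition, starting fluorescence score within five deviations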;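 note: score derived from kinetic fluorescence span divided by baseline fluorescence per well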
Target sequence (Q8BHY3 whole entry, looked up): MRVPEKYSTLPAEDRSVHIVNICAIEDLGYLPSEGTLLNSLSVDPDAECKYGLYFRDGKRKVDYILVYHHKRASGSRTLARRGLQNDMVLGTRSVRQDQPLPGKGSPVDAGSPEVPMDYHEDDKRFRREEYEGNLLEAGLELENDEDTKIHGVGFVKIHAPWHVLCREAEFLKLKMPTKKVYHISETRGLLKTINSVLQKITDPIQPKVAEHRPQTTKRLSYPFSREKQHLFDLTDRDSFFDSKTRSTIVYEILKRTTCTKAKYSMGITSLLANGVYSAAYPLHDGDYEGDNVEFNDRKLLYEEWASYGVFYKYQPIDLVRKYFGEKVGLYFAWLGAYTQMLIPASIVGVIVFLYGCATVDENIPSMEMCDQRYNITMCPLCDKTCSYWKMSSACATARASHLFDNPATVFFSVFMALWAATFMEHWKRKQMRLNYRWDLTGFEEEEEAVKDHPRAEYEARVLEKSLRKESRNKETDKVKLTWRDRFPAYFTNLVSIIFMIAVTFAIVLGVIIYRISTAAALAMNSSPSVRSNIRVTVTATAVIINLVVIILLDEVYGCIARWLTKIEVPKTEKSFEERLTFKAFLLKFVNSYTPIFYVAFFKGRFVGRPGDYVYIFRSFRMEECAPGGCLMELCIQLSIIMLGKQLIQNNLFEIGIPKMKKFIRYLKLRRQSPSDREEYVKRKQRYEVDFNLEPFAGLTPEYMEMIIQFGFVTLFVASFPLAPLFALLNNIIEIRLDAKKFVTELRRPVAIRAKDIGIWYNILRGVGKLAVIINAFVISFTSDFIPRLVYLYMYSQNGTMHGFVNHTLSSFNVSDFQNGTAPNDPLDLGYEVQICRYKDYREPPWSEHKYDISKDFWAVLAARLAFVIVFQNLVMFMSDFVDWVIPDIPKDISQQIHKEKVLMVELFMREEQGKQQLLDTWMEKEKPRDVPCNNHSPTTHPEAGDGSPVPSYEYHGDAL
IDE inh = inhibitors of human insulin-degrading enzyme in cells | P14735 | inhibition, % at 5.59 µM | AID 434962 | HEK cells, FAbetaB cleavage, fluorescence polarization | hit rate 0.41% among 320,000;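 active = percent inhibition above the average of all tested compounds plus 3 SD, set per screening campaign, cut at about 16% in these data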;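 note: IDE supplied by intact live HEK cells; FP after avidin binding of uncleaved biotin substrate so inhibition keeps polarization high; 0% = DMSO wells and 100% = 60 µM reference IDE inhibitor Ii1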
CHT PAM = allosterically activates the human high affinity choline transporter. hit rate 0.49% among 310,000. Q9GZV3. B-score at 10 µM. CHT-expressing cells, membrane potential dye, choline EC20; stronger effect = higher value; LV-AA mutant CHT in HEK293 cells;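 active = initial fluorescence not abnormally high and integrated response B-score, plate-corrected, over 3 SD above library mean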
ANO1 activ = mouse TMEM16A channel activation, primary screen; Q8BHY3; HEK293 TMEM16A/YFP-H148Q/I152L, iodide quench fluorescence; stronger effect = lower value; B-score at 10 µM; hit rate 0.3% among 340,000; AID 623877;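 active = fluorescence-ratio B-score plate-corrected deviation score at least 3 library SD below zero, with starting fluorescence score within 5 deviations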;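 note: channel opened by trigger with iodide after compound preincubation; score built on the fluorescence ratio of max minus min over baseline; more negative score means more quench and so TMEM16A activation or potentiation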
CHT activ conf = confirmation of human choline transporter (CHT) activators | hit rate 91% among 2,500 | AID 504833 | activation, % at 10 µM | CHT-expressing cells, membrane potential dye fluorescence (FDSS); % of choline EC20–EC90 response window; HEK293 expressing CHT LV-AA mutant; choline added at its EC20 | shares compounds with CHT PAM;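 active = primary screen active, with duplicate mean activation above negative control mean plus 3 SD, cut at about 11% in these data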
HEK293 MP dye = counter-screen for CHT activators: effect in parental HEK293 cells; shares compounds with CHT PAM; membrane potential dye fluorescence (FDSS); measured after EC20 choline addition; ratio readout change at 10 µM, hits read low; hit rate 62% among 2,500;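 active = duplicate-averaged ratio beyond 3 SD from buffer wells, up or down, though filed actives are nearly all decreases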
Starred values were filed as active, the others as inactive. A selection: hits, their analogues and other compounds. The true share with any hit is near 2.7%.

Screening Cc1noc(C)c1S(=O)(=O)Nc1ccc2c(c1)C(=O)N([C@H](C)CO)C[C@H](C)[C@@H](CN(C)C(=O)Nc1ccc3c(c1)OCO3)O2 returned IDE cell activ 6 and IDE inh -2.
Screening O=C(O)c1ccc(NC2=C/C(=N/S(=O)(=O)c3ccccc3)c3ccccc3C2=O)cc1 returned IDE cell activ 2 and ANO1 activ inactive.
N=c1n(CCN2CCCCC2)c2ccccc2n1CC(O)c1cccc(Br)c1 (centres undefined) was read as IDE cell activ -2, CHT inh inactive, TMEM16A inh inactive, IDE inh -1, CHT PAM 11*, ANO1 activ inactive, CHT activ conf 37* and HEK293 MP dye inactive.
For O=C(N/N=C/c1cc([N+](=O)[O-])ccc1O)c1ccncc1 the results were IDE cell activ 6, CHT inh inactive, TMEM16A inh inactive, IDE inh -1, CHT PAM inactive, ANO1 activ inactive, CHT activ conf 36* and HEK293 MP dye -39*.
`C[C@H]1CCC(=O)N([C@H](COc2ccccc2)Cc2ccccc2)CC1` gave IDE cell activ -1, CHT inh inactive, TMEM16A inh inactive, IDE inh 2, CHT PAM 6.3*, ANO1 activ inactive, CHT activ conf 40* and HEK293 MP dye inactive.
Screening COc1ccc(CCC(=O)OCC(=O)N2CCN(S(=O)(=O)c3ccc(C)cc3C)CC2)cc1 returned IDE cell activ -1, IDE inh 2 and ANO1 activ inactive.
For COc1cc(C(CC(=O)N2CCCC2)c2c(OC)cc(OC)c3c(-c4ccccc4)cc(=O)oc23)cc(OC)c1OC (centres undefined) the results were IDE cell activ -6, CHT inh inactive, TMEM16A inh inactive, IDE inh 4, CHT PAM inactive and ANO1 activ inactive.
Screening CC(Oc1ccccc1)C(=O)N(CCC1=CCCCC1)c1c(N)n(Cc2ccccc2)c(=O)[nH]c1=O (centres undefined) returned IDE cell activ 2, CHT inh inactive, TMEM16A inh inactive, IDE inh 4, CHT PAM inactive, ANO1 activ inactive, CHT activ conf 11* and HEK293 MP dye inactive.
CN1CCN(c2nc3ccccn3c(=O)c2C=O)CC1 was read as IDE cell activ 4, CHT inh inactive, TMEM16A inh inactive, IDE inh -4, CHT PAM 6.3*, ANO1 activ inactive, CHT activ conf 48* and HEK293 MP dye -45*.
For CN(C)CCNc1nc2c(c(=O)[nH]c(=O)n2C)n1CC(O)COc1ccc(Cl)cc1Cl (centres undefined) the results were IDE cell activ -4, CHT inh inactive, TMEM16A inh inactive, IDE inh 3, CHT PAM 8.9*, ANO1 activ inactive, CHT activ conf 51* and HEK293 MP dye -45*.
O=C(CSc1ccc(-c2cccnc2)nn1)Nc1ccc(F)c(F)c1 was read as IDE cell activ 1, CHT inh inactive, TMEM16A inh inactive, IDE inh -3, CHT PAM inactive and ANO1 activ inactive.
COc1ccccc1C1=NOC(Cn2c(NCCCO)nc3c2c(=O)n(C)c(=O)n3C)C1 (centres undefined) was read as IDE cell activ -6, CHT inh inactive, TMEM16A inh inactive, IDE inh 4, CHT PAM inactive and ANO1 activ inactive.
Screening Cn1ncc([N+](=O)[O-])c1C(=O)NC1CCCCC1 returned IDE cell activ 9, CHT inh inactive, TMEM16A inh inactive, IDE inh 1, CHT PAM inactive and ANO1 activ inactive.
For COc1cc(Cl)ccc1OCc1cc(C(=O)NCc2cc(C(C)C)no2)no1 the results were IDE cell activ 8, CHT inh inactive, TMEM16A inh inactive, IDE inh 3, CHT PAM inactive and ANO1 activ inactive.

High-throughput results from PubChem BioAssay.
